Only a selection was taken, and hits are over-represented in it overall.
E coli RNAP = Escherichia coli RNA polymerase inhibition | P0A8V2 | E. coli RNA polymerase, fluorescence transcription assay | AID 559 | 62,000 compounds, 0.2% hits | inhibition, %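 (tested at 10 µM)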; in the data active = inhibition above about 20%
PLAP activator = human PLAP activation; P05187; purified PLAP enzyme, luminescent substrate read-out; stronger effect = higher value; activation fold at 20 µM; 96,000 compounds, 1.2% hits; AID 696; in the data active = activation fold above about 2
TNAP act DEA = human TNAP activation, intermediate phosphate acceptor; 64,000 tested, under 10 active; purified TNAP, CDP-star luminescence, 100 mM DEA, 30 min; stronger effect = higher value; scale: 0 levamisole-inhibited, 1 vehicle-only enzyme; activation factor at 20 µM; P05186;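 active = activation factor of at least 2 at 20 µM, relative to controls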
Target sequence (P05186 whole entry, looked up): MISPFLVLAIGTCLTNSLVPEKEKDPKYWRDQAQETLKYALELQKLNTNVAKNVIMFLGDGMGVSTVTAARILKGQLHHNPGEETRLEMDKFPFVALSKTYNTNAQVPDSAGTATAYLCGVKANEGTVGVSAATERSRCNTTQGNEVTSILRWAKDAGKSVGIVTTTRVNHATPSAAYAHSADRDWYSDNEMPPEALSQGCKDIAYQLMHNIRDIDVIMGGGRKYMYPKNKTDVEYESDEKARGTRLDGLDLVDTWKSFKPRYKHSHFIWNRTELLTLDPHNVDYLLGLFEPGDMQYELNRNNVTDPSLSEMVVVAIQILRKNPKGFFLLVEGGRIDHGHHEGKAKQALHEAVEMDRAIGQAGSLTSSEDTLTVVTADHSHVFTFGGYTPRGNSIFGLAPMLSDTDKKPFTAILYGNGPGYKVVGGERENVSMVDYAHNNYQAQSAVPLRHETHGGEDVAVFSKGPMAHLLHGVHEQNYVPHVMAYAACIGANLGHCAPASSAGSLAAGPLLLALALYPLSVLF
Each line names hits and unclear results; the compound was inactive in the other large screens.

Cc1cc(SC(C)C(=O)Nc2c(C)n(C)n(-c3ccccc3)c2=O)nc2ccccc12 (configuration not stated)	none (no result: E coli RNAP, TNAP act DEA)
Cc1ccc(NC(=O)CN(C)Cc2nc3ccccc3c(=O)[nH]2)c(Br)c1	PLAP activator 2.2 (no result: E coli RNAP, TNAP act DEA)
O=c1cc(-c2ccc(Cl)c(Cl)c2)[nH][nH]1	none (no result: E coli RNAP)
COC(C(=O)Nc1ccc(S(=O)(=O)N2CCCCC2)cc1)c1ccccc1 (configuration not stated)	PLAP activator 2 (no result: E coli RNAP, TNAP act DEA)
CCOc1cc(S(=O)(=O)NCc2ccccn2)c(C)cc1C	PLAP activator 2.2
O=C(Cn1[nH]c(=O)c2ccccc2c1=O)Nc1ccc(-c2nnc3n2CCCCC3)cc1	none (no result: E coli RNAP, TNAP act DEA)
Cn1c(C(=O)O)c(CC(=O)NCc2cccnc2)c2ccccc21	none
CCc1ccccc1S(=O)(=O)Cc1ccc(C(=O)N2CCN(c3ccccn3)CC2)o1	none
CCN(CC)CCOC(=O)C1c2ccccc2Oc2ccccc21	none (no result: E coli RNAP, TNAP act DEA)
CCN(CC(=O)NC(=O)NCc1ccco1)Cc1nc2ccccc2c(=O)[nH]1	none (no result: PLAP activator)
COc1ccc(C2C(C#N)=C(N)Oc3n[nH]c(C)c32)cc1Cn1nnc2ccccc21 (configuration not stated)	PLAP activator 2
CC1=NN(C(=O)c2ccc(Cn3nc(C)c([N+](=O)[O-])c3C)cc2)C(O)(C(F)(F)F)C1 (configuration not stated)	none (no result: E coli RNAP, TNAP act DEA)
O=S(=O)(NCc1cn2ccccc2n1)c1cc(F)ccc1F	none (no result: PLAP activator)
COc1cc(C(=O)NCCOc2cc(C)cc(C)c2)c(Br)c(OC)c1OC	none (no result: E coli RNAP, TNAP act DEA)
CCCCN1CC(O)=C(c2nc3ccccc3[nH]2)C1=N	none
CCN(CC)CCCN1CC(O)=C(c2nc3ccccc3s2)C1=N	PLAP activator 2.2 (no result: E coli RNAP, TNAP act DEA)
CCOc1ccccc1N1CC(O)=C(c2nc3ccccc3s2)C1=N	none
COc1ccc(C(O)c2nc3ccccc3n2C)cc1OC (configuration not stated)	none
O=C(Nc1ccc2c(c1)OCO2)C(c1ccccc1)N1CCCCC1 (configuration not stated)	none
CCS(=O)(=O)N1CCC(NC(=O)C2CCCCC2)CC1	none
COC(=O)c1ccc(S(=O)(=O)N(Cc2cc3cc4c(cc3[nH]c2=O)OCO4)C2CCCCC2)cc1	none
COC(=O)c1ccccc1NC(=S)NC(NC(=O)c1ccccc1[N+](=O)[O-])C(Cl)(Cl)Cl (configuration not stated)	none (no result: E coli RNAP, TNAP act DEA)
Cn1nc(Oc2nc(N3CCOCC3)nc(N3CCOCC3)n2)ccc1=O	none (no result: E coli RNAP, TNAP act DEA)
Cc1[nH]n2c(=O)cc(C(C)C)nc2c1-c1ccccc1	none (no result: E coli RNAP)
O=C1CC(Sc2nnc(-c3ccccc3O)o2)C(=O)N1c1ccccc1 (configuration not stated)	none
CCN(CC)S(=O)(=O)c1ccc(NC(=O)c2ccccc2N(C)S(C)(=O)=O)cc1	PLAP activator 2.1 (no result: E coli RNAP, TNAP act DEA)
CCOC(=O)C(CSCC(=O)c1ccc(Cl)cc1)NC(=O)OC(C)(C)C (configuration not stated)	none (no result: E coli RNAP, TNAP act DEA)
CC(NC(=O)CN(C)Cc1nc2ccccc2c(=O)[nH]1)c1ccccc1 (configuration not stated)	PLAP activator 2.3 (no result: E coli RNAP, TNAP act DEA)
CCOC(=O)c1ccc(CSc2nnc(C)n2N)o1	none (no result: E coli RNAP, TNAP act DEA)
COc1ccc(OC)c(N2CC(O)=C(c3nc4ccccc4s3)C2=N)c1	PLAP activator 2 (no result: E coli RNAP, TNAP act DEA)
Cc1cccc(N2CCN(Cc3oc(CO)cc(=O)c3O)CC2)c1C	PLAP activator 2.2 (no result: E coli RNAP, TNAP act DEA)
COc1ccc(C(C)C)cc1S(=O)(=O)NCc1ccccn1	none
Cn1c(SCc2nc3ccccc3c(=O)[nH]2)nnc1-c1ccco1	none
Cc1ccc(S(=O)(=O)N2CCC(C(=O)N3CCC[C@H]3C(=O)NCc3ccco3)CC2)cc1	none
COCCCNC(=S)NNC(=S)Nc1ccc(F)cc1F	PLAP activator 2.7 (no result: E coli RNAP, TNAP act DEA)
C/C(CC1CC2=C(CC1(C)C)C(C)(C)CCC2)=N\NC(N)=S (configuration not stated)	none (no result: E coli RNAP, TNAP act DEA)
CC1CCCN(C(C(=O)Nc2ccc3c(c2)OCO3)c2ccccc2)C1 (configuration not stated)	PLAP activator 2
Cc1cc(Br)ccc1NC(=O)CNC(=O)CSc1n[nH]c(N)n1	none
Cc1[nH][nH]c(=O)c1C(c1ccc(-c2ccc(Cl)c(Cl)c2)o1)c1c(C)[nH][nH]c1=O	PLAP activator 2.9 (no result: E coli RNAP, TNAP act DEA)
CCOc1ccc(OCC)c(NC(=O)C2CCCN(S(=O)(=O)c3c(C)noc3C)C2)c1 (configuration not stated)	none
Fc1cccc(CSc2nc3ccncc3[nH]2)c1	none (no result: PLAP activator)
CCOC(=O)c1ccc(CSc2n[nH]c(C)n2)o1	PLAP activator 2
COc1cccc(C(O)c2nc3ccccc3n2C(C)C)c1 (configuration not stated)	PLAP activator 2.4 (no result: E coli RNAP, TNAP act DEA)
Brc1c(OCCOCCn2cncn2)ccc2ccccc12	none
Cc1ccc(N=Nc2c(=O)[nH]n3c(=O)cc(C)[nH]c23)cc1	PLAP activator 2.1 (no result: E coli RNAP, TNAP act DEA)
Cc1cccn2cc(CNS(=O)(=O)c3cccc(F)c3)nc12	PLAP activator 2.3 (no result: E coli RNAP, TNAP act DEA)

Screens: PubChem BioAssay, several laboratories
